# From PubChem
# Only some compounds are listed: those with a hit (about 8% of all), similar ones and a draw of the others.
# ELG1 repair inh: inhibitors of ELG1-dependent DNA repair in HEK293T cells. HEK293T ELG1-luciferase reporter, luminescence, 16 h; DNA damage induced by 5-fluorouridine. Potency, µM (highest dose often 46.1 µM), inactives show at the highest dose activity change, negative = inhibition, hits mostly inhibitors. actives 2.3% (n = 330,000); further: potency means the concentration at half of the fitted maximal effect; nearly all actives have a fitted effect of over 55% in size
#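 HEK293T cells expressing luciferase-tagged ELG1 (2,000/well) received 5-Fluorouridine plus compound or DMSO for 16 hr at 37 °C. Luciferase was read by ONE-Glo luminescence after 30 min at room temperature.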
# TSHR antagonist: blocks TSH signaling through the human TSH receptor; activity change, negative = inhibition, % at 11.5 µM; TSHR-expressing cells, TSH-stimulated cAMP HTRF, 2 h; hits give low values; P16473; actives 0.2% (n = 330,000);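 active means activity change below a set negative limit, meaning inhibition stronger than a set level, cut at about -70% in these data; inconclusive means activity change between two set negative limits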
#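 TSHR-expressing cells were treated with compounds, then stimulated with TSH at EC80 (4nM final) for 2 hours at 37 deg C. Cellular cAMP was measured by HTRF competition between lysate cAMP and cAMP-d2 for a cryptate-labelled anti-cAMP antibody.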
# VP16 counter: counter-screen for ROR gamma inhibitors: Gal4-VP16 reporter. Drosophila S2 Gal4-VP16 UAS-luciferase, luminescence, 20 h. Potency, µM (doses to about 53.6 µM), without a hit: at the highest dose activity, negative = inhibition, usual class: inhibitors. actives 3.5% (n = 310,000). AID 2546;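 further: Gal4-VP16 expression switched on by copper sulfate through the metallothionein promoter; potency means the concentration at half of the fitted maximal effect; nearly all actives have a fitted effect of over 50% in size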
# FBPA coupling cs: counter-screen for Giardia aldolase inhibitors: coupling enzyme system; coupling enzyme system counterscreen, AmpLite Red fluorescence; actives 0.67% (n = 290,000); activity change, negative = inhibition, % at 58.2 µM, hits read low; in the data active means activity change below about -30%
#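 Compounds tested against the coupling enzymes alone at 57.5 uM final; readout was AmpLite Red fluorescence (525/598 nm) after 20 min at RT.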
# RORgamma inh: ROR gamma (mouse) transcription inhibition. AID 2551. Drosophila S2 Gal4-RORgamma UAS-luciferase reporter, 20 h. Potency, µM (titrated, usually from 53.6 µM), without a hit: top-dose activity change, negative = inhibition, actives largely listed as inhibitors. actives 5.4% (n = 310,000). P51450; further: potency means the concentration at half of the fitted maximal effect; nearly all actives have a fitted effect of over 60% in size
# Target sequence (P51450 whole entry, looked up, the tested form may be a part): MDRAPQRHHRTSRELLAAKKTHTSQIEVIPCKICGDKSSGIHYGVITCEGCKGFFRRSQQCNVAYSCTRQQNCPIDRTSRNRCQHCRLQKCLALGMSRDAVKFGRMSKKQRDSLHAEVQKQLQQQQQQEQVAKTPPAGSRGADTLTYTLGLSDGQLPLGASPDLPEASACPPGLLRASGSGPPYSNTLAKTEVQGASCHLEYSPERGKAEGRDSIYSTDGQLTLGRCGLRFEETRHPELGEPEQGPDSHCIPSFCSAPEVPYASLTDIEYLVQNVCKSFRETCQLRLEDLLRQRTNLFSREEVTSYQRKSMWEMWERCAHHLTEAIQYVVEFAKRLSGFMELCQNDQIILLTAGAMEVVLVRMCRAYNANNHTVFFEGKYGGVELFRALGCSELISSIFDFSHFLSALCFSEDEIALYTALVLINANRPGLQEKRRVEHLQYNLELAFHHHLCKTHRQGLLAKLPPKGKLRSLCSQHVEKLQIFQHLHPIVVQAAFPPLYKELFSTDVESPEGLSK
#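 Compounds are pin-transferred onto Drosophila Schneider cells expressing a copper-inducible Gal4–ROR gamma transactivation domain fusion. After 1 hr, copper sulfate is added to 700 uM final; luciferase is read 20 hr later.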
# An asterisk follows results filed as active; ? = inconclusive; nt = no result given; [ ] = dose if it differs, or a comment. Unless noted, the call rests on the fitted dose curve; in most records, active means well fitted curve in the direction sought with a large enough effect; inconclusive means small, poorly fitted or top-dose-only effect, or another doubt; inactive means no such curve, though single readings can be large; an effect the other way counts as inactive or inconclusive. On the % scale 0 is the no-effect control and ±100 the full control effect.
SMILES,ELG1 repair inh,TSHR antagonist,VP16 counter,FBPA coupling cs,RORgamma inh
S=C(NCc1ccccc1)Nc1cccc2ccccc12,7%,9,5.6µM*,-4,3.2µM*
Cc1noc(C)c1C(=O)N1CCC2(CCCN(Cc3ccc(C#N)cc3)C2)CC1,nt,nt,4%,-2,-4%
CCC1=NN(C(=O)c2ccccc2Br)C(O)(c2ccc(Br)cc2)C1 (stereo not drawn),-23%,15,?,1,8.9µM*
C/C(=N\Nc1ccccn1)c1ccc(OC(F)F)cc1,?,-13,?,-9,14µM*
Cc1cccc(OCCCC(=O)NC2CCCCC2)c1,11%,-13,2%,1,?
CCOc1cc(/C=C2\CCC/C(=C\c3cc(Cl)c(O)c(OCC)c3)C2=O)cc(Cl)c1O,6.5µM*,-25,11µM*,2,?
COc1ccc(Cl)cc1C(=O)NNC(=S)NC(=O)c1cc(-c2ccc(Cl)cc2)nc2ccccc12,16%,4,?,4,1.3µM*
O=C(NC(=S)N1CCOCC1)c1ccc([N+](=O)[O-])cc1,?,14,2.2µM*,-2,1.4µM*
CCn1c(=O)c(C(=O)NCc2ccc(Cl)cc2)c(O)c2ccccc21,-1%,-7,6%,-5,?
O=C(COc1ccc(Cl)cc1)Nc1nnc(C2=COCCO2)o1,9%,3,-16%,2,13µM*
COc1cc(/C=N\n2nnnc2N)ccc1OCc1ccc(F)cc1,?,17,?,4,-4%
COc1ccccc1CCNC(=O)C1CCC(=O)N(C2CCCCCC2)C1 (stereo not drawn),-1%,-7,22%,nt,0%
COCCCNC(=O)c1ccccc1Oc1ccccc1,0%,-1,1%,-1,-13%
O=C(Oc1ccc(Cl)c2cccnc12)c1cccc([N+](=O)[O-])c1,?,3,1.6µM*,-13,1.1µM*
COCCN(C(=O)C1CCN(C(=O)c2ccccc2C)CC1)c1c(N)n(CC(C)C)c(=O)[nH]c1=O,0%,0,nt,nt,nt
Cc1cccc(-n2c(=O)c3c4c(sc3n3c(=S)[nH]nc23)CCC4)c1,10%,-4,?,3,?
Oc1ccc(/C=N/NC(=S)Nc2cccnc2)cc1,?,3,?,1,?
CCCCN1CC(=O)N2[C@H]3c4cc(C)ccc4OC[C@@H]3[C@H](C(=O)OCC)[C@]2(C)C1=O,0%,-1,nt,nt,nt
CC1CCN(C(=O)COC(=O)c2ccccc2C(=O)c2ccccc2)CC1,3%,-15,nt,nt,nt
CCOC(=O)C(C(=O)N(C)C)c1ncc(C(F)(F)F)cc1Cl (stereo not drawn),-5%,6,-3%,3,-1%
CCOC(=O)c1c(C)n(O)c2ccc(Cl)cc2c1=O,2%,5,16µM*,-26,?
Brc1ccc(/C=N/Nc2ccc3ccccc3n2)cc1,?,19,?,-3,7.9µM*
c1ccc(CCNc2ncnc3ccccc23)cc1,?,-35,0.56µM*,1,1.1µM*
C[C@H](O/N=C1/[C@H]2O[C@@H]2[C@@H](O)[C@H]2[C@H]1CCn1c(=O)n(-c3ccccc3)c(=O)n12)c1cn([C@H]2COC[C@H]2O)nn1,nt,nt,-13%[10 µM],2,0%[10 µM]
CCOC(=O)Cc1csc(NC(=O)Cc2ccc([N+](=O)[O-])cc2)n1,?,-8,1%,1,1%
SMILES,ELG1 repair inh,TSHR antagonist,VP16 counter,FBPA coupling cs,RORgamma inh
CC(C)CN(C(=O)COC(=O)c1cccn1C)c1c(N)n(Cc2ccccc2)c(=O)[nH]c1=O,-5%,16,-2%,nt,-2%
O=c1c2ccc(Cl)cc2[nH]c(=S)n1CCC1=CCCCC1,?,-2,2.5µM*,1,1.3µM*
COc1ccc(NC(=O)C(NC(=O)c2ccc(=O)[nH]c2)c2ccccc2)cc1 (stereo not drawn),12%,-4,-12%,1,-5%
CCc1noc(C)c1C(=O)Nc1ccc(F)c(F)c1F,11%,14,nt,nt,nt
COC(=O)c1cc(CN2CCN(c3ccccc3C)CC2)ccc1O,23µM*,1,3%,0,-12%
Cc1cc(NC(=O)c2cccc(S(=O)(=O)Nc3cccc(C(=O)O)c3)c2)no1,6%,-6,3%,9,27%
O=C(NNc1nc(=O)c2cccnc2s1)c1ccccc1O,15µM*,3,-90%,0,0.05µM*
CCN(CC)S(=O)(=O)c1ccc(C(=O)NCCN2C(=O)S/C(=C\c3cccnc3)C2=O)cc1,15µM*,8,?,2,17%
O=C(CSc1nncs1)NNC(=O)c1ccco1,16%,1,nt,nt,nt
C=CCn1c(Cc2ccccc2)nc2c(cnn2-c2ccccc2)c1=O,21µM*,-3,-1%,3,31%
O=C(CN1C(=O)NC2(CCCCCC2)C1=O)N1CCCCC1,?,2,nt,nt,nt
CN(CC(=O)Nc1ccccc1Br)C(=O)COc1ccc2ccccc2c1,0%,-13,nt,nt,nt
CC(C)(C)NC(=O)C(=O)N/N=C/c1ccc(Br)cc1,?,7,-4%,-4,-7%
COc1cccc(O)c1CN1CCC(C(=O)Nc2ccc(-c3cccc(C)c3)cc2)CC1,?,-5,14µM*,-1,10µM*
O=[N+]([O-])c1ccc(/C=N/n2c(CO)nc3ccccc32)s1,?,-4,-25%,-2,-29%
CC(C)(C)NC(=O)CSc1nc2ccc(Nc3nc(N4CCOCC4)nc(N4CCOCC4)n3)cc2s1,3.3µM*,-10,-23%,-1,18%
O=C1C(Cl)=C(Nc2ccc3cn[nH]c3c2)C(=O)c2ccccc21,?,-90*,?,-36*,7.1µM*
CC(=O)c1cc2ccc(O)cc2oc1=O,5%,-12,-6%,5,3%
c1ccc(C2Nc3ccccc3-c3nc4ccccc4n32)nc1 (stereo not drawn),-8%,23,-9%,-6,8.9µM*
CCOc1ccc(-c2c(C(=O)N/N=C/c3ccc(C)o3)nnn2-c2nonc2N)cc1,0%,5,10µM*,-5,5.6µM*
CCOc1ccc(S(=O)(=O)N2CCCC(C(=O)Nc3cc(C)cc(C)c3)C2)cc1 (stereo not drawn),-14%,-9,-26%,0,-29%
O=C(c1ccc([N+](=O)[O-])s1)N1CCN(c2ccccc2)CC1,?,10,-18%,5,25µM*
CN1c2cc3c(cc2N=C(c2ccc(C(=O)O)cc2)c2ccccc21)C(C)(C)CCC3(C)C,nt,nt,?,1,?
COc1ccc(CNC(=O)CN(C(=O)CCC(=O)Nc2nccs2)c2ccc3c(c2)OCO3)cc1,-4%,-15,1%,1,11%
O=C(O)c1cccc(NC(=O)c2cn(-c3ccccc3)nc2-c2cc3ccccc3o2)c1,29%,-32,-7%,2,?
COC(=O)[C@@H]1CC[C@H](C)[C@@H](c2ccc(C)cc2)N1C(=O)c1ccc(/C=N/O[C@@H](C)c2cn([C@H](CO)Cc3ccccc3)nn2)cc1,15µM*,-6,-10%,-2,?
O=C(C[n+]1ccccc1)N/N=C/c1cc(Br)ccc1F,?,2,nt,nt,nt
